Test results published in PubChem BioAssay (NCATS).
Results filed as inconclusive are left out. Where a call stands in place of a potency, no number is given. Active and inactive are the calls of the source. Unless noted, the call rests on the fitted dose curve; in most records, active means well fitted curve in the direction sought with a large enough effect; inconclusive means small, poorly fitted or top-dose-only effect, or another doubt; inactive means no such curve, though single readings can be large; an effect the other way counts as inactive or inconclusive.

Columns and labels:
[1] = biological target: Metallo-beta-lactamase type 2 (Klebsiella pneumoniae) (UniProt C7C422); experiment: qHTS to identify inhibitors of the New Delhi Metallo-beta-lactamase (NDM): assay validation screen against the NCATS LOPAC Collection (AID 1794843); further: potency means the concentration at half of the fitted maximal effect
Outline: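 NDM-1 at 2 nM final in 50 mM HEPES pH 7.0, 1 uM ZnSO4, 0.01% Tween20, preincubated with LOPAC compounds pinned in DMSO; 50 uM nitrocefin (stock) added. Hydrolysis read as absorbance at 485 nm in the plateau phase.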

[2] = biological target: Glutathione peroxidase 1 (Homo sapiens) (UniProt P07203); experiment: Primary qHTS Assay for Inhibitors of Recombinant Selenoprotein Glutathione Peroxidase 1 (GPX1) (AID 1845191); further: nearly all actives have a fitted effect of over 65% in size
Outline: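 GR-coupled assay: compounds preincubated 30 min at room temperature with GPX1, then reaction started with CHP; final 10 nM GPX1, 1 mM GSH, 0.5 mM CHP, 0.5 mM NADPH, 100 nM GR, 0.01% BSA, pH 7.5 Tris buffer. NADPH fluorescence (340/450 nm) read at 0 and 15 min.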

[3] = biological target: Phospholipid hydroperoxide glutathione peroxidase GPX4 (Homo sapiens) (UniProt P36969); experiment: Primary qHTS Assay for Inhibitors of Recombinant Selenoprotein Glutathione Peroxidase 4 (GPX4) (AID 1845192); further: nearly all actives have a fitted effect of over 65% in size
Outline: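 GR-coupled assay: recombinant GPX4 preincubated 30 min with compound at room temperature; final 200 nM GPX4, 1 mM GSH, 0.5 mM cumene hydroperoxide, 0.5 mM NADPH, 100 nM GR, 0.01% BSA, pH 7.5 Tris. NADPH fluorescence (340/450 nm) read at 0 and 15 min.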

[4] = NCATS anti-infectives library activity on HEK293 viability as a counter-qHTS vs the C. elegans viability qHTS (AID 1745854);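 further: HEK293 cells exposed to compounds for 24 hr before the viability read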
Outline: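 Cytotoxicity in human HEK293 cells is measured by ATP-dependent CellTiter-Glo luminescence following a 24 hr incubation with titrated library compounds at 37C. Top final concentration is 41.7 uM.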

[5] = NCATS anti-infectives library activity on the primary C. elegans qHTS viability assay (AID 1745855; calls by dose curve); conditions: C. elegans worm area imaging, day 7; at 41.8 µM (top of the series) unless noted
Outline: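 Viability is taken from GFP fluorescence of PE254-GFP-FLuc C. elegans imaged by laser cytometry over 7 days. Ten L1 worms per well grow at 21 °C on TOP10 E. coli capsules with titrated compound; levamisole marks toxicity.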

Chain of Phospholipid hydroperoxide glutathione peroxidase GPX4 (Homo sapiens) (P36969 whole entry, looked up): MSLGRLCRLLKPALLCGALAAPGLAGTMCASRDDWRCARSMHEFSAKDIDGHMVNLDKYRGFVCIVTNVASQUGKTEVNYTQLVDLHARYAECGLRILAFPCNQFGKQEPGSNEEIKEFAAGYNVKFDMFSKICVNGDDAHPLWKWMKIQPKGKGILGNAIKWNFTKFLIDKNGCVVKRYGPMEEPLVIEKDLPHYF
Chain of Glutathione peroxidase 1 (Homo sapiens) (P07203 whole entry, looked up): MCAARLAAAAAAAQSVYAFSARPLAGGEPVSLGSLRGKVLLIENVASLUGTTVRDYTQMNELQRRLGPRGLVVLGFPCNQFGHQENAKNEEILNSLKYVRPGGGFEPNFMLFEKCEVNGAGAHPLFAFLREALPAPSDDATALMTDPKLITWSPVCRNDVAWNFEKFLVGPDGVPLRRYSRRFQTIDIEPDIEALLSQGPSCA
Chain of Metallo-beta-lactamase type 2 (Klebsiella pneumoniae) (C7C422 whole entry, looked up): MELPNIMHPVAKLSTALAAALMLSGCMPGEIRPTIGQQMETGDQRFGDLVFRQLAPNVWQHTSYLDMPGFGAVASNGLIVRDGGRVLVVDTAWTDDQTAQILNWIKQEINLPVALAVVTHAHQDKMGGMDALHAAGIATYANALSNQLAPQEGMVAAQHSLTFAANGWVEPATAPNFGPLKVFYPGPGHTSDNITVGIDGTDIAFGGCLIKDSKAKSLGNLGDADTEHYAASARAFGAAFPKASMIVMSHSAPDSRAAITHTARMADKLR

SMILES | Potency [1] | Potency [2] | Potency [3] | outcome [4] | outcome [5]
N#C/C(=C\c1ccc(O)c(O)c1)C(=O)NCCc1ccccc1 | inactive | inactive | inactive | – | –
Oc1cc(O)c2c(c1)O[C@H](c1ccc(O)c(O)c1)[C@@H](O)C2 | inactive | inactive | inactive | inactive | inactive
CCc1ccc2c(-c3cccc(Cl)c3)nc(=O)n(CC)c2n1 | inactive | inactive | inactive | – | –
Cc1nc(N=Nc2ccc(S(=O)(=O)O)cc2S(=O)(=O)O)c(COP(=O)(O)O)c(C=O)c1O | inactive | inactive | inactive | – | –
CN1CCC2(CCN3CCc4c(oc5ccccc45)C3C2)N(C)C1=O (stereo unspecified) | inactive | – | – | – | –
Oc1cc2c(cc1O)C(c1ccccc1)CNCC2 (stereo unspecified) | inactive | inactive | inactive | – | –
O=C(O)C1=CC(=C(c2ccc(O)c(C(=O)O)c2)c2ccc(O)c(C(=O)O)c2)C=CC1=O | 1.26 µM (active) | – | – | – | –
NC[C@@H]1O[C@H](c2ccccc2)Cc2c1ccc(O)c2O | inactive | inactive | inactive | – | –
CCCCCCCCCC(=O)NC(CN1CCOCC1)[C@H](O)c1ccccc1 (stereo partly specified) | inactive | inactive | inactive | – | –
CC1=C(C(=O)O)N2C(=O)[C@@H](NC(=O)C(N)C3=CCC=CC3)[C@H]2SC1 (stereo partly specified) | inactive | inactive | inactive | – | –
CCCCCCCCCCC/C=C\C(C)(C)/C=C\CCCC(=O)O | inactive | inactive | inactive | – | –
CCCn1c(=O)c(C)cn2nc(N)nc12 | inactive | – | – | – | –
CCCCCCCCCCCCCCSCC(=O)O | inactive | inactive | inactive | – | –
O=c1ccc2c(OCCCCc3ccccc3)c3ccoc3cc2o1 | inactive | inactive | inactive | – | –
COC(=O)C(C)(N)Cc1ccc(O)cc1 (stereo unspecified) | inactive | inactive | inactive | – | –
